From PubChem BioAssay
Compounds with a hit are over-represented: about 3.6% of the library has one in this group of screens.
FBPA Giardia inh: Giardia lamblia aldolase inhibition | A8B2U2 | AID 2451 | 290,000 tested, 0.71% active | Potency, µM (top dose mostly 59.6 µM), hits mostly inhibitors | purified Giardia FBPA; note: nearly all actives have a fitted effect of over 55% in size
Target sequence (A8B2U2 whole entry, looked up): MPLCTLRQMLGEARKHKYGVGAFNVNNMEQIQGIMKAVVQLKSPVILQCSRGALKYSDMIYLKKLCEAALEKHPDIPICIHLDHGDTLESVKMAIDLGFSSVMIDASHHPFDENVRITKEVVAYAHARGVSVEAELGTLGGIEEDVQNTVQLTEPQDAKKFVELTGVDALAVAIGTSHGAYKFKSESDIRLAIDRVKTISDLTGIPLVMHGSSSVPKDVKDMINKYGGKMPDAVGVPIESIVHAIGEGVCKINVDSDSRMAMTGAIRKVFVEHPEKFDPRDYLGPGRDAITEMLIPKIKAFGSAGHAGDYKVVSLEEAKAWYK
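40 nM FBPA preincubated 10 min at RT with compound (up to 57.5 uM final), then substrate plus GAPDH/TPI/NAD/arsenate coupling and diaphorase/resazurin added. Fluorescence read after 20 min at RT, 525/598 nm.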
AmpC inh detg: inhibitors of E. coli AmpC beta-lactamase with detergent; 370,000 tested, 0.041% active; Potency, µM (series often up to 114 µM), hits mostly inhibitors; AmpC hydrolysis of nitrocefin, absorbance 480 nm, 0.01% Triton; note: nearly all actives have a fitted effect of over 25% in size
Target sequence (P00811 whole entry, looked up): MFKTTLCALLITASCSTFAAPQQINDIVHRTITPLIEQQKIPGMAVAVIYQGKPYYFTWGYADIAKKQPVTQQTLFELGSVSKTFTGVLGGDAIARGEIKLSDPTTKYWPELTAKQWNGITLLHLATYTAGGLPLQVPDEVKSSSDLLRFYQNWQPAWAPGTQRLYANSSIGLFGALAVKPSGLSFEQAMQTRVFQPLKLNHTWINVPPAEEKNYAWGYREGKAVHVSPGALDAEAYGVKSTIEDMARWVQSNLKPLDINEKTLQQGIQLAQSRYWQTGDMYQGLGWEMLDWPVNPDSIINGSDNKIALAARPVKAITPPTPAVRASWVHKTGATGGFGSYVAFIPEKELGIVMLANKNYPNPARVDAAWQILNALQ
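AmpC (5.3 nM in the dispensed reagent) in 20 mM phosphate pH 7.0 with 0.01% (detergent screen) or 0.0001% Triton X-100 was preincubated with compounds for 15 min at room temperature. Nitrocefin was then added from an 800 uM solution, and hydrolysis was followed at 480 nm.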
Sm TGR block: S. mansoni TGR enzyme inhibition | Q962Y6 | purified TGR, DTNB reduction, TNB absorbance 405 nm | Potency, µM (titrated, usually from 114 µM), hits mostly inhibitors | 360,000 tested, 3% active | AID 485364; note: nearly all actives have a fitted effect of over 60% in size
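TGR 20 nM + NADPH 100 uM (dispensed conc.), cpd preinc 15 min RT; start with NADPH (500 uM addition) then DTNB (15 mM addition). Kinetic TNB absorbance, 405 nm filter. Four-parameter Hill fit across titration.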
AmpC no deterg: AmpC beta-lactamase inhibition without detergent | 330,000 tested, 0.52% active | AmpC nitrocefin hydrolysis, absorbance 480 nm, 0.0001% Triton | P00811 | Potency, µM (top dose mostly 57.1 µM), usual class: inhibitors | AID 485341; note: nearly all actives have a fitted effect of over 20% in size
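20 mM phosphate pH 7.0 + 0.01% (detergent screen) or 0.0001% Triton X-100; 5.3 nM AmpC reagent; cpd preinc 15 min RT; nitrocefin (800 uM stock) to start; A480 q20 s × 4 min; Activity was normalised to no-enzyme and no-compound control wells.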
Each line names hits and unclear results; the compound was inactive in the other large screens. Calls come from the whole dose curve; as a rule, active = well fitted curve in the direction sought with a large enough effect; inconclusive = small, poorly fitted or top-dose-only effect, or another doubt; inactive = no such curve, though single readings can be large; an effect the other way counts as inactive or inconclusive.

CN(C)C(=O)Nc1ccccc1CC[N+](=O)[O-]	none
COc1ccc(OCC(=O)c2c(O)c3ccccc3oc2=O)cc1	FBPA Giardia inh inconclusive, Sm TGR block 31.6µM
CNCCCCc1cnc(C)c2[nH]c3ccccc3c12	none (no result: AmpC inh detg, Sm TGR block, AmpC no deterg)
O=c1c(-c2ccc(Cl)cc2)nc2cnc(N3CCNCC3)nc2n1CCc1ccccc1	none (no result: AmpC inh detg, Sm TGR block, AmpC no deterg)
CC1(C)Oc2cc(N)c([N+](=O)[O-])cc2O1	none
CS(=O)(=O)c1ccc(N2CCN(S(=O)(=O)c3cccs3)CC2)c([N+](=O)[O-])c1	none (no result: FBPA Giardia inh)
O=C(NCc1ccoc1)c1ccc(NC(=O)c2ccccc2Cl)cc1	Sm TGR block 35.5µM
Cc1nnc(SC2CC(=O)N(c3ccccc3)C2=O)s1 (configuration not stated)	Sm TGR block 2.51µM
CC(=O)SC1CC(=O)N(c2ccc(C(C)(C)C)cc2)C1=O (configuration not stated)	Sm TGR block inconclusive
Cc1cccc(N(C(=O)Cn2nnc3ccccc32)C(C(=O)NC(C)(C)C)c2ccsc2)c1C (configuration not stated)	AmpC no deterg 0.22µM
COc1ccc2ccc3c(c2c1)N=CC1(O3)N(C)c2ccccc2C1(C)C (configuration not stated)	FBPA Giardia inh inconclusive, AmpC inh detg inconclusive, Sm TGR block 22µM
COc1ccc(OC)c(/C=N/NC(=O)c2ccc3nc[nH]c3c2)c1	none
O=C1NC(=O)N(c2ccccc2F)C(=O)/C1=C/c1ccc(Sc2nc3ccccc3[nH]2)o1	Sm TGR block 7.1µM
CN1CCCN(Cc2nc(-c3ccc(Cl)cc3)no2)CC1	Sm TGR block 17.8µM
Cc1cccc(OCC(=O)N/N=C/C=C/c2ccco2)c1	Sm TGR block 40µM
Cc1nc2ccccc2c(=O)n1N(c1ccccc1)c1ccccc1	AmpC inh detg inconclusive
CCOC(=O)c1cc(CC)sc1N1C(=O)CC(Sc2ccccc2C(=O)O)C1=O (configuration not stated)	Sm TGR block 14.1µM
CC(=O)Nc1ccc(S(=O)(=O)N(C)CC(=O)OCC(=O)N(C)C2CCS(=O)(=O)C2)cc1 (configuration not stated)	none (no result: FBPA Giardia inh)
COCCn1c(SCC(=O)c2ccc(Cl)cc2)nnc1C(C)C	FBPA Giardia inh inconclusive, Sm TGR block 39.8µM
COc1ccc(S(=O)(=O)N/N=C(/C)c2ccc(Cl)cc2)cc1	none
CCc1cccc(C)c1NC(=O)CCS(=O)(=O)c1ccc2c(c1)oc(=O)n2C	Sm TGR block 25.1µM (no result: FBPA Giardia inh, AmpC no deterg)
Cc1ccc(Cl)cc1NC(=O)N1CCC(CN2CCCCCC2)CC1	Sm TGR block inconclusive (no result: FBPA Giardia inh, AmpC no deterg)
Cc1ccc(NC(=O)Cc2c(O)c3ccccc3[nH]c2=O)c(C)c1	none
O=[N+]([O-])/C(C(Cl)=C(Cl)Cl)=C(/Sc1ccccc1)N1CCCCC1	Sm TGR block 28.2µM
CCOC(=O)CCCCC(=O)c1[nH]c(=O)[nH]c1C[n+]1ccc(C)cc1	Sm TGR block 35µM
O=C(O)c1cccnc1SC1CC(=O)N(c2cccc3ccccc23)C1=O (configuration not stated)	Sm TGR block inconclusive
COc1ccc(O)c(N)c1	FBPA Giardia inh 3.5µM, AmpC inh detg inconclusive, Sm TGR block 3.2µM
COc1ccc(Nc2cc(NCCCO)c([N+](=O)[O-])c3nonc23)cc1	none
COc1ccc(NC(=O)c2ccc(Cl)c(NC(=O)c3ccncc3)c2)cc1	none
CCOC(=O)c1sc2cccc(F)c2c1S(=O)(=O)NCc1ccccc1Cl	none (no result: FBPA Giardia inh, AmpC no deterg)
COc1ccc(CN2CCCN(C)CC2)c(OC)c1C	FBPA Giardia inh inconclusive
Cc1ccc(NC(=O)CSc2nn(-c3ccccc3)c(=S)s2)cc1S(=O)(=O)N(C)C	AmpC no deterg 28µM
Clc1cccc(Cl)c1-c1nnc2ccc(N3CCOCC3)nn12	AmpC no deterg 0.5µM
O=C1C=CC(=O)N1c1ccc(O)cc1	Sm TGR block 0.89µM
C(=N\n1cnnc1SCc1ccccc1)/c1ccco1	AmpC inh detg inconclusive, Sm TGR block 22µM
Cc1ccnc(N2C(=O)c3cccc4c([N+](=O)[O-])ccc(c34)C2=O)c1	none
O=C1Nc2ccccc2Oc2cc(Oc3ccccc3)ccc21	AmpC no deterg 10µM (no result: FBPA Giardia inh)
O=C(CSc1nnc(Cc2cccs2)n1Cc1ccco1)Nc1ccc(Cl)cc1Cl	AmpC inh detg inconclusive, Sm TGR block inconclusive
CN(C)c1nc(-c2ccccc2C(F)(F)F)nc2ccccc12	none (no result: AmpC inh detg, Sm TGR block, AmpC no deterg)
CCOC(=O)c1cc(CC)sc1N1C(=O)CC(Sc2ncccc2C(=O)O)C1=O (configuration not stated)	AmpC inh detg inconclusive, Sm TGR block 25.1µM
CS(=O)(=O)Nc1ccc(C2=NN(C(=O)c3ccco3)C(c3ccco3)C2)cc1 (configuration not stated)	Sm TGR block inconclusive (no result: FBPA Giardia inh)
O=C1c2ccccc2C(=O)N1CC#CCN1CCN(C(c2ccccc2)c2ccccc2)CC1	FBPA Giardia inh inconclusive, Sm TGR block 50.1µM
O=C(CSc1nc2c(c(=O)n1-c1ccccc1)SCC2)NCC1CCCO1 (configuration not stated)	none
Cc1csc(/C(=N/OC(=O)c2ccco2)C(N)=O)n1	FBPA Giardia inh inconclusive, Sm TGR block 3.98µM
O=S(=O)(Nc1nc2ccccc2nc1NCc1ccco1)c1ccccc1	none
O=C(Nc1ccc(C(=O)O)cc1)/C(=C\c1ccco1)NC(=O)c1ccccc1	none (no result: Sm TGR block)
N#CC(C#N)=C1C=CC=CN1/C(=C\c1ccccc1Cl)C(=O)c1ccccc1	FBPA Giardia inh inconclusive, Sm TGR block 0.28µM
Cc1cn(C)c(CC(=O)N2CCN(c3ccc(F)cc3)CC2)c1C(=O)O	none (no result: FBPA Giardia inh, AmpC no deterg)
CCOC(=O)c1nn(-c2ccccc2C)c(=O)cc1OCC(=O)Nc1cccc(OC)c1	none (no result: FBPA Giardia inh)
CCOC(=O)CCS(=O)(=O)c1nc(-c2ccccc2)cc(C(F)(F)F)n1	Sm TGR block 28µM
O=C(CSc1nnc(Cc2cccs2)n1Cc1ccco1)Nc1ccc(Br)cc1	Sm TGR block 20µM
CC(c1nc2ccccc2c(=O)[nH]1)N1CCCN(S(=O)(=O)c2ccc(F)cc2)CC1 (configuration not stated)	none (no result: FBPA Giardia inh)
Cc1ccc(CSc2nc(=O)c3c(C)cc(C)nc3n2C2CC2)cc1	none (no result: FBPA Giardia inh, AmpC no deterg)
CCCCC(=O)c1c(O)c2ccccc2oc1=O	none
O=C(CN1C(=O)COc2ccc(S(=O)(=O)N3CCOCC3)cc21)NCc1ccc(Cl)cc1	none (no result: FBPA Giardia inh, AmpC no deterg)
Cc1ccc(/C=N/c2sc3c(c2C(N)=O)CCCC3)o1	Sm TGR block 22.4µM
COc1ccc2c(c1)Sc1ccccc1N2CCN(C)C	FBPA Giardia inh inconclusive, AmpC inh detg inconclusive
C[C@H](NC(=O)c1ccc2ccccc2c1)C(=O)N1CCC2(CC1)NCCc1[nH]cnc12	none (no result: FBPA Giardia inh)
COCC(C)NC(=O)CCS(=O)(=O)c1nc(-c2ccc(OC)cc2)cc(C(F)(F)F)n1 (configuration not stated)	Sm TGR block inconclusive
